Experimental data taken from PubChem BioAssay AID1508649 (National Center for Advancing Translational Sciences (NCATS), 2021).
About 830 (1.9%) of roughly 43,000 compounds were called active. Another 30% or so got no clear call; they are omitted. The sample as a whole holds a higher share of actives than the screen did. Values without a mark were called inactive. Rule for the calls: active = clear falling dose curves in both reporters; inconclusive = both reporters move, but less clearly or upward; inactive = either reporter flat; the % is the NLuc reporter signal.

Assay: Cell-based coincidence reporter assay to measure PMP22 gene transcription in S16 Pmp22-F2sN cells - Primary screen
Settings: S16 Pmp22-F2sN Schwann cells (luciferase reporters placed in the Pmp22 gene), FLuc/NLuc coincidence luminescence, 24 h; series mostly up to 57.5 µM; activity change, negative = inhibition: at the top concentration
Text: Assay Provider: Jim Inglese Ph.D. National Center for Advancing Translational Science, National Institutes of Health, Rockville, MD CMT is a heterogeneous group of neurological disorders that affect approximately 1 in 2,500 people. In particular, the most common form of CMT, CMT1A is genetically linked to the duplication of the PMP22 gene which leads to Schwann cell overexpression, thus manifesting itself as a typical case of dose-sensitive diseases. To identify small molecule compounds that can mediate the expression of PMP22 we developed a phenotypic assay screening strategy by utilizing genome editing techniques to construct Schwann cell lines containing novel reporter technology to monitor the transcriptional or translational regulation of PMP22. For high sensitivity we use a bioluminescent reporter system embedded in the 3' UTR of the PMP22 gene (S16(c9) Pmp22-F2sN) to identify compounds that inhibit gene expression. […] We can further discriminate the effect of all transcriptionally active molecules on PMP22 translation or stability with an assay that incorporates a short NLuc peptide (HiBiT) at the C-terminus of expressed PMP22 (S16(f8) PMP22-HiBiT) allowing alpha complementation and luminescence detection of membrane-associated PMP22 protein. These assays were screened against the NCATS Sytravon Library Collection. Miniaturization of these assays to 1536-well plate format for quantitative high throughput screening (qHTS) yielded rich data sets immediately from the qHTS assay (S16(c9) Pmp22-F2sN), when compared with data from a cell viability assay (Cell TiterGlo) to identify compounds that decreased the output signals through cellular toxicity to streamline the selection process of actives for subsequent characterization using the HiBiT assay (S16(f8) PMP22-HiBiT).
Cell-based coincidence reporter assay to measure PMP22 gene transcription in S16 Pmp22-F2sN cells PROTOCOL TABLE (format as described by Inglese J, Shamu CE and Guy RK. 2007) SEQUENCE No. (e.g., 1, 2, 3, etc.); […] (e.g., Cells, Incubation, Reagent, etc.); VALUE and DESCRIPTION. 1. Cells. Add 500-1,000 cells in 4 uL in growth media (DMEM High Glucose, No Phenol Red media + 10% heat-inactivated FBS + 1% Pen/Strep supplemented media) per well into Greiner 1536-well white/solid bottom high base, TC-treated plates. 2. Compounds. Library compounds and controls added at 23nL per well, transferred by Pin Tool. 3. Incubation. Incubate plates at 37C, 5% CO2, 95% RH for 24 h. 4. Reagent. Add 3.5uL Nano-Glo Dual-Luciferase Reporter Assay System reagent 1: Lysis and FLuc reagent per well of Greiner 1536-well plates. 5. Incubation. Incubate plates at room temperature for 10 min., protect from light. 6. Detector. FLuc luminescence measured using CCD-based camera (Viewlux). 7. Reagent. Add 3.5uL Nano-Glo Dual-Luciferase Reporter Assay System reagent 2: Stop&Glo reagent per well of Greiner 1536-well plates. 8. Incubation. Incubate plates at room temperature for 10 min., protect from light. 9. Detector. NLuc luminescence measured using CCD-based camera (Viewlux). NOTES (numbers refer to Sequence numbers above; values are from representative experiments) 6. Luminescence Read #1 (FLuc): Clear filter; Exposure = 10 sec, Gain = High, Speed = Slow, Binning = 2X 9. Luminescence Read #2 (NLuc): Clear filter; Exposure = 1 sec, Gain = High, Speed = Slow, Binning = 2X REFERENCES: 1. Inglese J, Shamu CE and Guy RK, Reporting data from high throughput screening of small molecule libraries, Nature Chemical Biology, 2007, 3(8): 438-441. doi.org/10.1038/nchembio0807-438 2. Yasgar A, Shinn P, Jadhav A, Auld DS, Michael S, Zheng W, Austin CP, Inglese J and Simeonov A, Compound Management for Quantitative High-Throughput Screening. J. Assoc. Lab. Auto., 2008, 13: 79-89. doi: 10.1016/j.jala.2007.12.004
% is set by controls: 0 for no effect and ±100 for the full control effect; potency is the fitted concentration of half-maximal effect.

Point of comparison: Cc1nnc(C)n1-c1ccc(C(=O)Nc2cccc(Br)c2)cc1, “activity change, negative = inhibition” value 23.7%. Against it:
- COc1ccc(OC)c(CCNC(=O)CCCn2c(=O)c3cccn3c3cccnc32)c1 — lower, -47.8%
- CCc1ccc(NS(=O)(=O)c2ccc3[nH]cc(C(=O)NCCc4cccc(C)c4)c(=O)c3c2)cc1 — lower, -16.7%
- COc1cccc(CNC(=O)C(NS(=O)(=O)c2ccc3nc(C)sc3c2)C(C)C)c1 (stereo not drawn) — lower, 1.61%
- CCOC(=O)C1=C(c2ccccc2)Nc2ncnn2C1c1ccc(Cl)cc1 (stereo not drawn) — lower, -19.3%
- Cc1ccc(C)c2sc(NC(=O)c3ccc(S(=O)(=O)N4CCCC4)cc3)nc12 — lower, -6.67%
- COc1ccc(C(=O)N2CCC(c3nc4ccccc4o3)CC2)cc1 — lower, -2.94%
- Fc1cccc(-n2ncc3c2ncn2nc(-c4ccccc4Cl)nc32)c1 — lower, 1.98%
- COc1cc(NC(=O)NCC2CCN(Cc3ccc(C)cc3)CC2)cc(OC)c1OC — lower, -8.67%
- Cc1ccc(-c2onc(C)c2C)cc1S(=O)(=O)Nc1ccccn1 — lower, 1.02%
- CCS(=O)(=O)c1nc(S(=O)(=O)c2ccc(C)cc2)c(NCc2ccc(Cl)cc2)s1 — lower, -7.32%
- CCc1ccc(Nc2nn3c(=O)c4cc5c(cc4nc3s2)OCO5)cc1 — lower, -6.98%
- COc1ccc(N2CCN(C(=O)c3c(C)oc4nc(C)nc(N5CCCC5)c34)CC2)cc1 — lower, -27.4%
- CC1=C(C(=O)OCc2ccc(C)cc2)C(c2c(Cl)cccc2Cl)CC(=O)N1 (stereo not drawn) — lower, -9.76%
- CC1=C(C(=O)OCc2ccc(C)cc2)C(c2ccccc2Cl)CC(=O)N1 (stereo not drawn) — lower, 14%
- COc1ccc(-c2nn3c(-c4ccc(OC)cc4)nnc3c3ccccc23)cc1 — lower, 2.98%
- CCOC(=O)c1cc(OC(=O)c2ccccc2Cl)n(-c2ccccc2)n1 — lower, -11.1%
- COc1cc(OC)cc(-c2nc3nc(C)c(CCC(=O)Nc4ccc(C)cc4)c(C)n3n2)c1 — lower, 1.75%
- Cc1ccc(NC(=O)Cn2cnc3nc4c(cc3c2=O)CCCC4)cc1Cl — lower, 23.1%
- O=C(CCc1nc(CN2CCN(S(=O)(=O)c3ccc(F)cc3)CC2)no1)N1CCCCC1 — lower, -12.7%
- CCOC(=O)c1cccc(NC(=O)c2cc(CN3CCCC3)on2)c1 — lower, 4.87%
- CCc1ccccc1NC(=O)N1CCN(C(=O)c2nsc3ccccc23)CC1 — lower, 2.47%
- Cc1ccc(NC(=O)CN2c3ccccc3S(=O)(=O)c3ccccc32)cc1F — lower, 6.49%
- COc1cccc(NC(=O)N2CCN(C(=O)c3nsc4ccccc34)CC2)c1 — lower, -15.2%
- CCc1ccccc1NC(=O)Cc1cn(C)c2ccccc12 — lower, -23.8%
- O=c1cc(COc2cccc(C(F)(F)F)c2)nc2sc3c(n12)CCCC3 — lower, -19.3%
- COc1cccc(CNC(=O)c2nnn(CC(=O)Nc3cc(Cl)ccc3C)c2N)c1 — lower, -26.4%
- CCOc1ccccc1NC(=O)Cn1nnc(C(=O)Nc2ccc(C)c(C)c2)c1N — lower, -12.8%
- Cc1ccc(-c2noc(CSc3nnc(-c4ccc(Cl)cc4)n3C)n2)cc1 — lower, -54.7%
- CCN(CCCNC(=O)c1c(C)oc2ncn(CC(C)C)c(=O)c12)Cc1ccccc1 — lower, -18.5%
- COc1ccc(OC)c(NC(=O)C2CCN(S(=O)(=O)c3ccc(C)cc3)CC2)c1 — lower, 2.94%
- Cc1cc(C)nc(NS(=O)(=O)c2ccc(NC(=O)c3cc(=O)c4ccc(C)c(C)c4o3)cc2)n1 — lower, -33.5%
- COc1ccc(Cn2ccnc2SCC(=O)Nc2ccc3c(c2)OCO3)cc1 — lower, -13%
- CCn1cc(C(=O)NCc2ccc(C)cc2)c(=O)c2cc(S(=O)(=O)N3CCc4ccccc4C3)ccc21 — lower, 0.357%
- COc1cc(NC(=O)c2nc3ccccc3nc2C)cc(OC)c1OC — lower, -18.9%
- COc1cccc(C(=O)Nc2ccc3nc4n(c(=O)c3c2)CCCCC4)c1 — lower, -16.8%
- CC(=O)c1ccc(N2CCN(C3C(=O)c4ccccc4N3C(C)=O)CC2)cc1 (stereo not drawn) — lower, 6.64%
- Cc1ccc2sc(N(Cc3cccnc3)C(=O)C3COc4ccccc4O3)nc2c1C (stereo not drawn) — lower, -67.6%
- O=C(C1COc2ccccc2O1)N(Cc1cccnc1)c1nc2c(F)cc(F)cc2s1 (stereo not drawn) — lower, -8.93%

For O=C(c1ccc(C(F)(F)F)cc1)N1CCC(c2nc(-c3ccc(S(=O)(=O)N4CCCC4)cc3)no2)CC1, the Potency was 14.2 µM (active).
With COc1ccc(-c2onc(C)c2C)cc1S(=O)(=O)NCC1CCN(Cc2cccc(F)c2)CC1 the Potency was 14.1 µM (active).
For CCc1ccc(C2CC(=O)c3c([nH]c(C(=O)OCc4ccc(C)cc4)c3C)C2)cc1 (stereo not drawn), the Potency was 10 µM (active).
For COc1cccc(NC(=O)N(Cc2cn(C)c3ccccc23)C2CCCCCC2)c1, the Potency was 10.6 µM (active).
With CCOc1ccccc1NC(=O)Cn1nnc(C(=O)NCc2cccs2)c1N the Potency was 0.401 µM (active).
In the case of COc1ccc(C2Sc3ccccc3NC3=C2C(=O)c2ccccc23)c(OC)c1OC (stereo not drawn), the Potency was 7.27 µM (active).
In the case of COc1ccc(S(=O)(=O)Nc2cc3c(C(=O)OC(C)C)c(C)oc3c3ccccc23)cc1, the Potency was 11.3 µM (active).
For COc1ccccc1Nc1c2c(nc3ccc(NC(=O)/C=C/c4cc(OC)c(OC)c(OC)c4)cc13)CCCC2, the Potency was 6.04 µM (active).
With O=C(CCS(=O)(=O)c1ccccc1)N(Cc1cccnc1)c1nc2c(F)cccc2s1 the Potency was 10.6 µM (active).
